Assay [1] concerns the target Tyrosine-protein kinase Fer (Homo sapiens) (UniProt P16591). To be noted: at 1 µM.
Assay [2] concerns the target Tyrosine-protein kinase Fes/Fps (Homo sapiens) (UniProt P07332). To be noted: at 0.1 µM.
Assay [3] has the same target. The following applies: at 1 µM.
Assay [4] concerns the target Fibroblast growth factor receptor 1 (Homo sapiens) (UniProt P11362). The following applies: at 0.1 µM.
Assay [5] shares this target. The following applies: at 1 µM.
Assay [6] deals with Fibroblast growth factor receptor 2 (Homo sapiens) (UniProt P21802). To be noted: at 0.1 µM.
For assay [7] the target is unchanged. The following applies: at 1 µM.
Assay [8] addresses Fibroblast growth factor receptor 3 (Homo sapiens) (UniProt P22607). To be noted: at 0.1 µM.
For assay [9] the target is unchanged. To be noted: at 1 µM.
Assay [10] has as its target Fibroblast growth factor receptor 4 (Homo sapiens) (UniProt P22455). The following applies: at 0.1 µM.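 Note: values are mean percent inhibition of FGFR4.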

For 17 compounds, inhibition results are on record in ChEMBL document CHEMBL1961873, “Compounds: GSK PKIS; Assays: Nanosyn kinase panel” (2012).

Fibroblast growth factor receptor 4 (Homo sapiens), sequence (P22455 22-802 limits assumed): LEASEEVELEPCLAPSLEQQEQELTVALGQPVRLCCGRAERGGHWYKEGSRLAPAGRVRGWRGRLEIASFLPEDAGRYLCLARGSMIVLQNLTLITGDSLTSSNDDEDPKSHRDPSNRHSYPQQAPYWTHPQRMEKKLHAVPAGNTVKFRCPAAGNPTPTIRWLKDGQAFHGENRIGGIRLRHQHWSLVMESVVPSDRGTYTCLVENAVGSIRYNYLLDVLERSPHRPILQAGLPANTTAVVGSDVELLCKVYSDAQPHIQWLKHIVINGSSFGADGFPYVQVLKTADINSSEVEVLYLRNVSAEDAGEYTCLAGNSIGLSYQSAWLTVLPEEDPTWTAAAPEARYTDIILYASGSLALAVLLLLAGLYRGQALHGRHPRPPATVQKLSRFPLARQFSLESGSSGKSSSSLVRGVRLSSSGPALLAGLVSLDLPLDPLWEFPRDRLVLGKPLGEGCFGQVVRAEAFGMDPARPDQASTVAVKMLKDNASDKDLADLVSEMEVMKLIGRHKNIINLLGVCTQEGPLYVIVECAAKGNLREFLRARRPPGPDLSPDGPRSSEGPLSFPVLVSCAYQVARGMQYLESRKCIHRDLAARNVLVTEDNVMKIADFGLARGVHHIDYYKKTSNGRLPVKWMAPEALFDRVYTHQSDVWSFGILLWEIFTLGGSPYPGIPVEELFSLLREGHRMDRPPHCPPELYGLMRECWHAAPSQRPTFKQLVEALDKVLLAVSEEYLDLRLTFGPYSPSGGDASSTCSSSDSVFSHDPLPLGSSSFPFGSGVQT
Fibroblast growth factor receptor 1 (Homo sapiens), sequence (P11362 22-822 limits assumed): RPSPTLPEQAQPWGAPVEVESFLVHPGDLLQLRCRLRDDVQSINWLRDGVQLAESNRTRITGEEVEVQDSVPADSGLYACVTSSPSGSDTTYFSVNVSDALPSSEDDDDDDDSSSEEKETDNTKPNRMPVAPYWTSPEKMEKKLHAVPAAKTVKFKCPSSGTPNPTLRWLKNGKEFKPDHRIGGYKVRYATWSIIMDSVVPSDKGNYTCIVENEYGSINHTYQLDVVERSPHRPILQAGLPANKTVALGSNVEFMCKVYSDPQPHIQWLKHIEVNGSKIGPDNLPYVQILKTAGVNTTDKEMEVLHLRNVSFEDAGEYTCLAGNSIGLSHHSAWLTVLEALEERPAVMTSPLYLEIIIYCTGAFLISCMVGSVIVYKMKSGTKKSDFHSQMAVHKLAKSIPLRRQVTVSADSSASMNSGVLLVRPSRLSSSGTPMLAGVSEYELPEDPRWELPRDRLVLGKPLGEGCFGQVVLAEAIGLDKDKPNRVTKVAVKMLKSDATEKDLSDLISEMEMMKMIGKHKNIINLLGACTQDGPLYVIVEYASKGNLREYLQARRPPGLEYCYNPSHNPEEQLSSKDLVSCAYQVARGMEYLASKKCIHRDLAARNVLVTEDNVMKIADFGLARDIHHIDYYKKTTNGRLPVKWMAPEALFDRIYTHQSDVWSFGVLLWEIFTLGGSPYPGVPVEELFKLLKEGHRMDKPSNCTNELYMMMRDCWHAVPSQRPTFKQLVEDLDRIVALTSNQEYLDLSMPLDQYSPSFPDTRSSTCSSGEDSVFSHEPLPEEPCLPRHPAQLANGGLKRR
Fibroblast growth factor receptor 2 (Homo sapiens), sequence (P21802 22-821 limits assumed): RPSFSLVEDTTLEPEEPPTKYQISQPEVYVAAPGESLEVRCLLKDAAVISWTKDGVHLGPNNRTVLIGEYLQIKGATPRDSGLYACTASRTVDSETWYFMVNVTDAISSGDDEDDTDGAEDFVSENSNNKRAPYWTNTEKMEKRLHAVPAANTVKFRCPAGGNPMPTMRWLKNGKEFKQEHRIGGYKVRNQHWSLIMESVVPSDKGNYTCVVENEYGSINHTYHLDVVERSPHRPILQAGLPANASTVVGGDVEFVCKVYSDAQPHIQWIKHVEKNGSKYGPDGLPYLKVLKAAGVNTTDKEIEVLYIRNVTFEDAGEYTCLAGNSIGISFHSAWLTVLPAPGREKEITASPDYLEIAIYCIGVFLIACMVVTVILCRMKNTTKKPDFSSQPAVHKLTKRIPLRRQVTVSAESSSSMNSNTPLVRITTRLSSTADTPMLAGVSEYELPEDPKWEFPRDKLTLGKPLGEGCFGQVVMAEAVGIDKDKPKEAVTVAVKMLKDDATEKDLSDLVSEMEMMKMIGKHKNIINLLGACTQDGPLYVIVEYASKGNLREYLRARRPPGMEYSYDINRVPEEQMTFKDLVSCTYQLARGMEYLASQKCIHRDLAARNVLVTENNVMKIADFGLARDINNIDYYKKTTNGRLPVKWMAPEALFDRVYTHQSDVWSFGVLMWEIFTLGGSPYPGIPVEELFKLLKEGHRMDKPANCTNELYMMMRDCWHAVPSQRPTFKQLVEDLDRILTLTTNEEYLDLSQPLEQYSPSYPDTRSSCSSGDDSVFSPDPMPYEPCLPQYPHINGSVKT
Tyrosine-protein kinase Fer (Homo sapiens), sequence (P16591 whole entry, looked up): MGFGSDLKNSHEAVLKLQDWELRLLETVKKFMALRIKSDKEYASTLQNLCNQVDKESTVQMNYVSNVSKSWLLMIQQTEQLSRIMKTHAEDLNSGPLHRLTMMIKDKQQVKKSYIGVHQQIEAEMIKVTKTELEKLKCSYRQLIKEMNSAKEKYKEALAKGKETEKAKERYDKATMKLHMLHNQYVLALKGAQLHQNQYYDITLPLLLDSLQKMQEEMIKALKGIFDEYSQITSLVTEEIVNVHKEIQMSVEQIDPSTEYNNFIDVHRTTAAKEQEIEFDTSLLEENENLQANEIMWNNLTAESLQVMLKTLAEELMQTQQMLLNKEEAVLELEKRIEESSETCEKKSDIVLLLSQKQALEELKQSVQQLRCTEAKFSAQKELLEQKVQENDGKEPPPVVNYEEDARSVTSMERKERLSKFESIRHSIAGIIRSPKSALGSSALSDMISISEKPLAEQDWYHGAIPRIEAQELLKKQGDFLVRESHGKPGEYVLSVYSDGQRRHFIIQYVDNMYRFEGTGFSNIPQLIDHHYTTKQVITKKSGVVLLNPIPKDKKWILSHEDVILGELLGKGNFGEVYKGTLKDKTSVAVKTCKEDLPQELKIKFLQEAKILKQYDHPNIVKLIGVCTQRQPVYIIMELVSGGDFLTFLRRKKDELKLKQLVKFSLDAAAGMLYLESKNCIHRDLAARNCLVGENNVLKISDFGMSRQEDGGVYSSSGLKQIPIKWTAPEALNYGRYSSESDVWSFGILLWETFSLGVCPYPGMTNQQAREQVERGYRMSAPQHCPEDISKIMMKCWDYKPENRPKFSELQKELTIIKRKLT
Fibroblast growth factor receptor 3 (Homo sapiens), sequence (P22607 23-806 limits assumed): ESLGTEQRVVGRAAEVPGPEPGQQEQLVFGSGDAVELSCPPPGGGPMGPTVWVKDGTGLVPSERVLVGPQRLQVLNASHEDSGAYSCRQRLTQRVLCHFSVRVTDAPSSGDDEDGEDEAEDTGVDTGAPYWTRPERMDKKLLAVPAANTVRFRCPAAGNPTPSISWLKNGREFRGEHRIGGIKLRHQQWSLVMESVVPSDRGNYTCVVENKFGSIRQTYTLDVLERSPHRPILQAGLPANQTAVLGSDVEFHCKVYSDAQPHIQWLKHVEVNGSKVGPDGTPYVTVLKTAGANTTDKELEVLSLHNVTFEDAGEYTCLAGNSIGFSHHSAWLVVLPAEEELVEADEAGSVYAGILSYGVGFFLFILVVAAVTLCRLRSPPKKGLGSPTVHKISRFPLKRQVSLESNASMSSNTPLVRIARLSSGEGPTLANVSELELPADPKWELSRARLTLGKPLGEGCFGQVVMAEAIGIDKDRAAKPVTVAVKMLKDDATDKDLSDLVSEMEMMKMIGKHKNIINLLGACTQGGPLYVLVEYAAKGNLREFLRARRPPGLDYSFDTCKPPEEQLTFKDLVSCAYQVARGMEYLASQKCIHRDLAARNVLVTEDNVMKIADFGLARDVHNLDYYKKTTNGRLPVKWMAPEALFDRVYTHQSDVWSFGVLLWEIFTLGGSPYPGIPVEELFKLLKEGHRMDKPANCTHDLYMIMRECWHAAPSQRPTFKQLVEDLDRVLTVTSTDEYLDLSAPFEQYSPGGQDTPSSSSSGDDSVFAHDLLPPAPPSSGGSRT
Tyrosine-protein kinase Fes/Fps (Homo sapiens), sequence (P07332 whole entry): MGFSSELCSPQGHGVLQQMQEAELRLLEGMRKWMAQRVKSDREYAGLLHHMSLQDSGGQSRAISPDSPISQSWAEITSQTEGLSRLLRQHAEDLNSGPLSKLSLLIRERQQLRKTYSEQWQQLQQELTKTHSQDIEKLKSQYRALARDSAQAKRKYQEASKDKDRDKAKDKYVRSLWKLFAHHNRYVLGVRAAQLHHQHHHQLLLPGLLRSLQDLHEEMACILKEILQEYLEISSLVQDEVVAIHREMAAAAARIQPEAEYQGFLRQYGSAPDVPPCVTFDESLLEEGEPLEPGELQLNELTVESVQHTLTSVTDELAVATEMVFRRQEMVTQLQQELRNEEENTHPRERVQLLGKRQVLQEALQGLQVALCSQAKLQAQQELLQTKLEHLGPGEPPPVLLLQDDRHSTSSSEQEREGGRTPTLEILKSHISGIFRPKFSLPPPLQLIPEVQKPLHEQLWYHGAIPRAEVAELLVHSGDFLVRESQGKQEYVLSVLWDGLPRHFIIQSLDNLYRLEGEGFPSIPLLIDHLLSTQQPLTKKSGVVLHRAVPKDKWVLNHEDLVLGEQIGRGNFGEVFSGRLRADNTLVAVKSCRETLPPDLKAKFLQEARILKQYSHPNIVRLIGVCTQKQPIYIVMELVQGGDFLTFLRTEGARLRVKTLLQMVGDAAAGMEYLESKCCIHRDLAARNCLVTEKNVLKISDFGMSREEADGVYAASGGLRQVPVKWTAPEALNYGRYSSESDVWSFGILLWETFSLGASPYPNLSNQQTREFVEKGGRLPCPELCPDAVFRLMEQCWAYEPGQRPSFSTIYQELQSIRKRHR

The inhibition is the drop in the measured response relative to a control, in per cent. As for `O=C(O[C@H]1CN[C@H](C#Cc2cc3ncnc(Nc4ccc(Cc5ccccc5)cc4)c3s2)C1)N1CCOCC1`, the inhibition is -0.65% in assay [1]; 1.87% in [2]; 1.71% in [3]; 1.97% in assay [4]; 2.47% in assay [5]; 2.52% in assay [6]. Also, the inhibition is 1.51% in assay [7], 1.73% in assay [8], 0.73% in assay [9] and 4.79% in [10].
Take `NS(=O)(=O)c1ccc(N/N=C2\C(=O)Nc3ccc4ncccc4c32)cc1`: the inhibition in assay [1] was 22.8%; in assay [2] it was 2.15%; in assay [3] it was 6.75%; in assay [4], 10.8%; in assay [5], 41%; in assay [6], 27.5%. Further, the inhibition in [7] is 69.8%; in [8], 26.1%; in [9] it was 70.7%; in assay [10] it was -0.17%.
For `CCn1c(-c2nonc2N)nc2cnc(Oc3cccc(NC(=O)c4ccc(N(C)C)cc4)c3)cc21`, the inhibition in assay [1] was 2.5%; in [2], 0.77%; in assay [3], 1.31%; in [4] it was 3.11%; in [5], 0.12%; in [6], -0.14%. Besides, the inhibition in assay [7] is 3.9%; in [8], 2.5%; in assay [9], 3.54%; in assay [10], 1.51%.
Turning to `CS(=O)(=O)CCNCc1coc(-c2ccc3ncnc(Nc4ccc(OCc5ccccc5)cc4)c3c2)c1`, the inhibition in assay [1] worked out at 1.36%; in [2], 2.79%; in assay [3], 3.78%; in assay [4], 3.21%; in assay [5] it was 2.53%; in [6] it was 3.27%. For the same compound, the inhibition in assay [7] is 4.29%; in assay [8], 5.11%; in [9] it was 3.99%; in assay [10], 4.22%.
`COc1cc(/C=N/Nc2ncnc3[nH]ncc23)ccc1O`: the inhibition was 14.3% in [1]; 2.22% in [2]; 7.19% in [3]; 1.55% in [4]; 7.94% in assay [5]; 4.76% in [6]. Also, the inhibition in assay [7] is 16.9%; in assay [8], 5.91%; in assay [9] it was 19%; in assay [10], -1.95%.
As to `COC(=O)Nc1nc2ccc(S(=O)(=O)c3ccc(NC(=O)Nc4cc(C(F)(F)F)ccc4F)cc3)cc2[nH]1`, the inhibition in assay [1] came out at 2.04%; in [2] it was 2.47%; in assay [3], 2.5%; in assay [4], 3.55%; in assay [5], 2.11%; in [6], 2.63%. The inhibition is 7.81% in [7], 4.85% in assay [8], 4.38% in [9] and -1.95% in [10].
In the case of `Nc1nc(-c2ccc(F)cc2)c(-c2ccc3ncccc3n2)s1`, the inhibition came out at 11.1% in [1]; 3.07% in assay [2]; 4.26% in [3]; 4.21% in assay [4]; 4.14% in assay [5]; 4.62% in assay [6]. The inhibition came out at 11.8% in assay [7], 8.15% in [8], 11.4% in assay [9] and 1.96% in assay [10].
As for `COc1ccc(-c2oc3ncnc(N)c3c2-c2ccc(NC(=O)Nc3cc(C(F)(F)F)ccc3F)cc2)cc1`, the inhibition in [1] is 64.5%; in assay [2] it was 3.91%; in assay [3], 17.1%; in [4], 10.1%; in [5] it was 66%; in assay [6], 31.2%. Besides, the inhibition is 75.9% in assay [7], 10% in [8], 63.8% in assay [9] and 5.68% in assay [10].
`NS(=O)(=O)c1ccc(Nc2ncc(-c3ccccc3)o2)cc1`: the inhibition came out at 4.95% in [1]; 2.8% in assay [2]; 4.88% in assay [3]; 6.58% in [4]; 8.69% in assay [5]; 7.74% in assay [6]. For the same compound, the inhibition amounted to 16.1% in assay [7], 7.08% in assay [8], 11.2% in [9] and 2.06% in assay [10].
Consider `Fc1ccc(-c2nn3ccccc3c2-c2ccncc2)cc1`, for which the inhibition is 0.75% in assay [1]; 0.57% in assay [2]; 0.96% in [3]; 3.29% in assay [4]; 0.56% in assay [5]; -0.01% in assay [6]. In addition, the inhibition in [7] amounted to 6.38%; in assay [8] it was 5.68%; in assay [9] it was 2.66%; in [10] it was 0.84%.
On to `COc1ccc2[nH]c3c4[nH]c5ccc(OC)cc5c4c4c(c3c2c1)C(=O)NC4=O`, for which the inhibition was 67.7% in assay [1]; 3.43% in [2]; 10.4% in assay [3]; 1.76% in assay [4]; 3.2% in [5]; 4.75% in assay [6]. Moreover, the inhibition in [7] amounted to 16.4%; in [8], 7.7%; in [9], 15.2%; in assay [10], 2.26%.
Turning to `Cc1ccc(O)cc1Nc1ccnc2cc(-c3ccccn3)ccc12`, the inhibition was determined as 8.05% in assay [1]; 4.23% in [2]; 8.97% in assay [3]; 15.1% in assay [4]; 46.6% in [5]; 12.8% in [6]. Besides, the inhibition in [7] came out at 43.2%; in [8] it was 8.93%; in [9], 25.8%; in assay [10], 9.41%.
On to `CC(C)(CO)CNC(=O)c1ccc2c(c1)/C(=N/Nc1ccc(S(N)(=O)=O)cc1)C(=O)N2`, for which the inhibition in assay [2] is -0.1%; in assay [3] it was 0.22%; in assay [4], -4.71%; in assay [5], 1.07%; in assay [6], 0.16%; in assay [7], 6.9%. Also, the inhibition amounted to 4.13% in [8], 5.3% in [9] and 0.38% in assay [10].
Turning to `COc1ccc(-c2cc(-c3c[nH]nc3-c3ccccn3)ccn2)cc1`, the inhibition in [1] is 7.83%; in assay [2], 3.39%; in assay [3], 3.93%; in assay [4], 1.12%; in assay [5] it was -0.51%; in [6], 1.91%. The inhibition in [7] is 4.55%; in assay [8], 8.17%; in assay [9] it was 5.23%; in assay [10], -2.23%.
For the compound `CCN(CC)S(=O)(=O)c1ccc(OC)c(Nc2ncc(-c3ccccc3)o2)c1`, the inhibition was 4.52% in [1]; 0.12% in assay [2]; -0.42% in assay [3]; 0.18% in assay [4]; 23.7% in assay [5]; 15% in assay [6]. For the same compound, the inhibition in [7] was found to be 54.6%; in [8] it was 18.4%; in assay [9] it was 59.5%; in assay [10], 2.44%.
Take `Fc1ccc(-c2cc(-c3c[nH]nc3-c3ccccn3)ccn2)cc1`: the inhibition in assay [1] came out at 5.23%; in [2], 2.57%; in assay [3], 3.31%; in assay [4], 6.18%; in assay [5], 6.81%; in assay [6], 5.36%. Besides, the inhibition in [7] was 5.13%; in assay [8], 4.33%; in assay [10], -0.17%.
For the compound `COc1ccc(-c2cc3c(N)ncnc3o2)cc1`, the inhibition was 1.69% in [1]; -0.35% in assay [2]; -0.8% in assay [3]; -5.35% in assay [4]; -1.74% in [6]; -4.78% in assay [7]. The inhibition in assay [8] is -0.11%; in assay [9] it was -2.94%; in assay [10] it was 2.88%.
